PubChem BioAssay
Entries with a potency or affinity are not part of this list. Active and inactive are the calls of the source. How the calls were made is not given here.

experiment: toxicity toward immortalized ovarian surface epithelium – cell-based, plate reader, dry powder samples, cytotoxicity control for PAX8 inhibitor project, dose response (AID 743045); conditions: IOSE-T80 ovarian epithelial cells; series mostly up to 35 µM;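 further: more negative values mean more cell killing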

SMILES	outcome
C[C@H](CO)N1C[C@H](C)[C@@H](CN(C)S(=O)(=O)c2ccc(Cl)cc2)OCCCC[C@H](C)Oc2ccc(NS(=O)(=O)c3ccc(Cl)cc3)cc2C1=O	inactive
CCCNC(=O)Nc1ccc2c(c1)OC[C@H](C)N(Cc1ccc(-c3ccccn3)cc1)C[C@@H](C)[C@@H](OC)CN(C)C2=O	inactive
C[C@H]1CN([C@@H](C)CO)C(=O)c2cc(NS(=O)(=O)c3ccccc3)ccc2O[C@@H]1CN(C)Cc1ccc(Oc2ccccc2)cc1	inactive
C[C@@H]1CN([C@@H](C)CO)C(=O)Cc2cc(NC(=O)CCC(F)(F)F)ccc2O[C@H]1CN(C)Cc1ccc(-c2ccccc2)cc1	inactive
C[C@@H]1CN([C@H](C)CO)C(=O)Cc2cc(NC(=O)Nc3ccc(F)cc3)ccc2O[C@H]1CN(C)Cc1ccc(Cl)c(Cl)c1	inactive
C[C@@H]1CCCCO[C@@H](CN(C)Cc2ccc(C(F)(F)F)cc2)[C@@H](C)CN([C@@H](C)CO)C(=O)c2cc(NS(=O)(=O)c3ccccc3)ccc2O1	inactive
C[C@@H]1CCCCO[C@H](CN(C)Cc2ccc(Cl)c(Cl)c2)[C@H](C)CN([C@@H](C)CO)C(=O)c2cc(NC(=O)Nc3ccccc3)ccc2O1	inactive
COc1ccc(NC(=O)Nc2ccc3c(c2)CC(=O)N([C@H](C)CO)C[C@@H](C)[C@@H](CN(C)Cc2ccc(Oc4ccccc4)cc2)O3)cc1	inactive
C[C@@H]1CCCCO[C@H](CN(C)Cc2ccc(C(F)(F)F)cc2)[C@H](C)CN([C@@H](C)CO)C(=O)c2cc(NS(=O)(=O)c3cccs3)ccc2O1	inactive
CN1c2ccc(-c3cccc(F)c3)cc2[C@@H]2[C@@H](CCN2C(=O)Cc2ccccc2)[C@@H]1CO	inactive
O=C(Nc1ccc(Cl)c(Cl)c1)N[C@@H]1CC[C@H](CCn2cc(C3CCCCC3)nn2)O[C@H]1CO	inactive
COc1cccc(S(=O)(=O)N2CC[C@H]3[C@@H](CO)N(C)c4ccc(C#Cc5ccc(F)cc5)cc4[C@H]32)c1	inactive
O=C(C[C@H]1CC[C@H]2[C@@H](COC[C@@H](O)CN2Cc2ccc(Oc3ccccc3)cc2)O1)N1CCCCC1	inactive
C[C@@H]1CN([C@H](C)CO)C(=O)c2cc(NC(=O)Nc3ccc(F)cc3)ccc2O[C@@H](C)CCCCO[C@@H]1CN(C)Cc1ccc2c(c1)OCO2	inactive
C[C@@H]1CCCCO[C@H](CN(C)Cc2ccc(C(F)(F)F)cc2)[C@H](C)CN([C@H](C)CO)C(=O)c2cc(NS(=O)(=O)c3cccs3)ccc2O1	inactive
C[C@@H]1CCCCO[C@@H](CN(C)Cc2ccc(C(F)(F)F)cc2)[C@@H](C)CN([C@@H](C)CO)C(=O)c2cc(NS(=O)(=O)c3ccc(F)cc3)ccc2O1	inactive
O=S(=O)(c1ccccc1F)N1CC[C@@H]2[C@@H](CO)Nc3ccc(C4=CCCCC4)cc3[C@@H]21	inactive
Cc1noc(C)c1S(=O)(=O)N(C)C[C@@H]1OCCCC[C@H](C)Oc2ccc(NS(=O)(=O)c3ccc(Cl)cc3)cc2C(=O)N([C@H](C)CO)C[C@@H]1C	inactive
COc1ccc(NC(=O)Nc2ccc3c(c2)C(=O)N([C@@H](C)CO)C[C@@H](C)[C@@H](CN(C)CC2CCCCC2)OCCCC[C@@H](C)O3)cc1	inactive
C[C@@H]1CCCCO[C@@H](CN(C)C(=O)Nc2cccc3ccccc23)[C@H](C)CN([C@H](C)CO)C(=O)c2cc(NS(=O)(=O)c3ccccc3)ccc2O1	inactive
C[C@@H]1CCCCO[C@H](CN(C)Cc2ccc(C(F)(F)F)cc2)[C@H](C)CN([C@H](C)CO)C(=O)c2cc(NS(=O)(=O)c3ccccc3)ccc2O1	inactive
C[C@@H]1CN([C@H](C)CO)S(=O)(=O)c2ccc(C#CC3CCCC3)cc2O[C@@H]1CN(C)C(=O)Cc1ccncc1	inactive

experiment: A2780 cell killing – plate reader, dry powder samples, cytotoxicity control, dose response (AID 743046); conditions: A2780 ovarian cancer cytotoxicity; series mostly up to 35 µM

SMILES	outcome
C[C@H](CO)N1C[C@H](C)[C@@H](CN(C)S(=O)(=O)c2ccc(Cl)cc2)OCCCC[C@H](C)Oc2ccc(NS(=O)(=O)c3ccc(Cl)cc3)cc2C1=O	inactive
CCCNC(=O)Nc1ccc2c(c1)OC[C@H](C)N(Cc1ccc(-c3ccccn3)cc1)C[C@@H](C)[C@@H](OC)CN(C)C2=O	inactive
C[C@@H]1CN([C@@H](C)CO)C(=O)Cc2cc(NC(=O)CCC(F)(F)F)ccc2O[C@H]1CN(C)Cc1ccc(-c2ccccc2)cc1	inactive
C[C@@H]1CN([C@H](C)CO)C(=O)Cc2cc(NC(=O)Nc3ccc(F)cc3)ccc2O[C@H]1CN(C)Cc1ccc(Cl)c(Cl)c1	inactive
C[C@@H]1CCCCO[C@@H](CN(C)Cc2ccc(C(F)(F)F)cc2)[C@@H](C)CN([C@@H](C)CO)C(=O)c2cc(NS(=O)(=O)c3ccccc3)ccc2O1	inactive
C[C@@H]1CCCCO[C@H](CN(C)Cc2ccc(Cl)c(Cl)c2)[C@H](C)CN([C@@H](C)CO)C(=O)c2cc(NC(=O)Nc3ccccc3)ccc2O1	inactive
COc1ccc(NC(=O)Nc2ccc3c(c2)CC(=O)N([C@H](C)CO)C[C@@H](C)[C@@H](CN(C)Cc2ccc(Oc4ccccc4)cc2)O3)cc1	inactive
C[C@@H]1CCCCO[C@H](CN(C)Cc2ccc(C(F)(F)F)cc2)[C@H](C)CN([C@@H](C)CO)C(=O)c2cc(NS(=O)(=O)c3cccs3)ccc2O1	inactive
CN1c2ccc(-c3cccc(F)c3)cc2[C@@H]2[C@@H](CCN2C(=O)Cc2ccccc2)[C@@H]1CO	inactive
O=C(Nc1ccc(Cl)c(Cl)c1)N[C@@H]1CC[C@H](CCn2cc(C3CCCCC3)nn2)O[C@H]1CO	inactive
COc1cccc(S(=O)(=O)N2CC[C@H]3[C@@H](CO)N(C)c4ccc(C#Cc5ccc(F)cc5)cc4[C@H]32)c1	inactive
O=C(C[C@H]1CC[C@H]2[C@@H](COC[C@@H](O)CN2Cc2ccc(Oc3ccccc3)cc2)O1)N1CCCCC1	inactive
C[C@@H]1CN([C@H](C)CO)C(=O)c2cc(NC(=O)Nc3ccc(F)cc3)ccc2O[C@@H](C)CCCCO[C@@H]1CN(C)Cc1ccc2c(c1)OCO2	inactive
C[C@@H]1CCCCO[C@H](CN(C)Cc2ccc(C(F)(F)F)cc2)[C@H](C)CN([C@H](C)CO)C(=O)c2cc(NS(=O)(=O)c3cccs3)ccc2O1	inactive
C[C@@H]1CCCCO[C@@H](CN(C)Cc2ccc(C(F)(F)F)cc2)[C@@H](C)CN([C@@H](C)CO)C(=O)c2cc(NS(=O)(=O)c3ccc(F)cc3)ccc2O1	inactive
O=S(=O)(c1ccccc1F)N1CC[C@@H]2[C@@H](CO)Nc3ccc(C4=CCCCC4)cc3[C@@H]21	inactive
Cc1noc(C)c1S(=O)(=O)N(C)C[C@@H]1OCCCC[C@H](C)Oc2ccc(NS(=O)(=O)c3ccc(Cl)cc3)cc2C(=O)N([C@H](C)CO)C[C@@H]1C	inactive
COc1ccc(NC(=O)Nc2ccc3c(c2)C(=O)N([C@@H](C)CO)C[C@@H](C)[C@@H](CN(C)CC2CCCCC2)OCCCC[C@@H](C)O3)cc1	inactive
C[C@@H]1CCCCO[C@@H](CN(C)C(=O)Nc2cccc3ccccc23)[C@H](C)CN([C@H](C)CO)C(=O)c2cc(NS(=O)(=O)c3ccccc3)ccc2O1	inactive
C[C@@H]1CCCCO[C@H](CN(C)Cc2ccc(C(F)(F)F)cc2)[C@H](C)CN([C@H](C)CO)C(=O)c2cc(NS(=O)(=O)c3ccccc3)ccc2O1	inactive
C[C@@H]1CN([C@H](C)CO)S(=O)(=O)c2ccc(C#CC3CCCC3)cc2O[C@@H]1CN(C)C(=O)Cc1ccncc1	inactive
